Measured values: publication PMC7862700, “An all-to-all approach to the identification of sequence-specific readers for epigenetic DNA modifications on cytosine”

Columns and labels:
Assay in all cases: DAPPL (digital affinity profiling via proximity ligation, sequencing); 10 mM Tris-HCl pH 7.5, 50 mM NaCl, 1 mM DTT, 4% glycerol, room temperature, 30 min; GST-TFs on glutathione beads, 16-mer random dsDNA library, 0.1% formaldehyde crosslink after washing; high values mean tight binding
FEV = molecular target: T1, FEV (Homo sapiens, UniProt Q99581 1-238); conditions: protein: recombinant; tags: N-terminal GST; dsDNA, one strand shown
T1 sequence: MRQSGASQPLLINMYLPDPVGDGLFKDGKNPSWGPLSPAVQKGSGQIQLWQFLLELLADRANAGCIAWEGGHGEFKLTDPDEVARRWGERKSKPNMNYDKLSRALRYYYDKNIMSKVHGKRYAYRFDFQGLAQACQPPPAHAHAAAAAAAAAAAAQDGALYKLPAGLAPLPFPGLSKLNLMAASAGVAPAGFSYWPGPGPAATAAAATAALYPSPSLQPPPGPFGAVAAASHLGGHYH
How it was run: (§1)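 Each value of binding signal is a hexamer's read frequency for a factor divided by the same hexamer's frequency in the tag-only sample. Barcoded, bead-captured GST fusions of human transcription factors made in yeast were pooled with that sample and incubated with 200 nmole of a random double-stranded 16-mer DNA library in Tris/NaCl/DTT/glycerol buffer at room temperature for 30 min. Washing, 0.1% formaldehyde crosslinking, proximity ligation, PCR and Illumina NextSeq500 sequencing followed.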

ETV5 = ETV5 (Homo sapiens, UniProt P41161 1-510); conditions: protein: recombinant; tags: N-terminal GST; dsDNA, one strand shown
Sequence of ETV5 (P41161 whole entry): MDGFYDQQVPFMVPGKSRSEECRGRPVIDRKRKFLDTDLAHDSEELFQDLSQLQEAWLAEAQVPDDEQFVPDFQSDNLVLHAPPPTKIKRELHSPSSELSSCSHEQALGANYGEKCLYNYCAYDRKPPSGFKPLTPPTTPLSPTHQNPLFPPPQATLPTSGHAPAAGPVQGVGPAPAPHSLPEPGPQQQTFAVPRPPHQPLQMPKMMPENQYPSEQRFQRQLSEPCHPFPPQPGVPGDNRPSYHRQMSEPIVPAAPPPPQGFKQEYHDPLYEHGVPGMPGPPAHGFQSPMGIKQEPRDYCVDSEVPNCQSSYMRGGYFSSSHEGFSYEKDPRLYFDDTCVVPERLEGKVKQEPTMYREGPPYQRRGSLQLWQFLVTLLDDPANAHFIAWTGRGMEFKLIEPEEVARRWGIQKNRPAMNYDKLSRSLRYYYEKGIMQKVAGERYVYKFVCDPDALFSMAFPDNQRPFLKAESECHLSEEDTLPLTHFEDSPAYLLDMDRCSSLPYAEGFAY
How it was run: as §1

HSF1 = HSF1 (Homo sapiens, UniProt Q00613 1-529); conditions: protein: recombinant; tags: N-terminal GST; chain copies: 3; dsDNA, one strand shown
Sequence of HSF1 (Q00613 whole entry): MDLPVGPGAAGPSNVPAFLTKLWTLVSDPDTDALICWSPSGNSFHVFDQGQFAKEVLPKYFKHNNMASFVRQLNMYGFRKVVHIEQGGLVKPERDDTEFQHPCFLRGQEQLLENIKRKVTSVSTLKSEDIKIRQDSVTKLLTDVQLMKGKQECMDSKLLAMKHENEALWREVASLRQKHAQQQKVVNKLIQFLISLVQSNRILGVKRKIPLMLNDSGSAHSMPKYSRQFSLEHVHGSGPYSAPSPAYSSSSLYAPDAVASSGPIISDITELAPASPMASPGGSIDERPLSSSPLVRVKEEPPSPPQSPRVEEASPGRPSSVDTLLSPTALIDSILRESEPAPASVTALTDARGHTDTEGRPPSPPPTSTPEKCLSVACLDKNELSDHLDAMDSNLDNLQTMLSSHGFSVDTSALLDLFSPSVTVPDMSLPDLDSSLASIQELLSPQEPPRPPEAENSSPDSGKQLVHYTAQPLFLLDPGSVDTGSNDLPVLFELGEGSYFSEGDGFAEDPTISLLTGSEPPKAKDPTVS
How it was run: as §1

SPIC = molecular target: T2, SPIC (Homo sapiens, UniProt Q8N5J4 1-248); conditions: protein: recombinant; tags: N-terminal GST; dsDNA, one strand shown
T2 sequence: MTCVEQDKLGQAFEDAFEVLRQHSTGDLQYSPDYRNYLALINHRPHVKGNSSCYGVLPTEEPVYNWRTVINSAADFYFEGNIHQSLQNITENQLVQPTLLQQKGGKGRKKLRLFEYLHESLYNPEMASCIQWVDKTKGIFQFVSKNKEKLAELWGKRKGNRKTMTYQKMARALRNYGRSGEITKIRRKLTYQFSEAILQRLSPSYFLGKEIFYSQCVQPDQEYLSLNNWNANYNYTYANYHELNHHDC
How it was run: as §1

ELF4 = ELF4 (Homo sapiens, UniProt Q99607 1-663); conditions: protein: recombinant; tags: N-terminal GST; dsDNA, one strand shown
Sequence of ELF4 (Q99607 whole entry): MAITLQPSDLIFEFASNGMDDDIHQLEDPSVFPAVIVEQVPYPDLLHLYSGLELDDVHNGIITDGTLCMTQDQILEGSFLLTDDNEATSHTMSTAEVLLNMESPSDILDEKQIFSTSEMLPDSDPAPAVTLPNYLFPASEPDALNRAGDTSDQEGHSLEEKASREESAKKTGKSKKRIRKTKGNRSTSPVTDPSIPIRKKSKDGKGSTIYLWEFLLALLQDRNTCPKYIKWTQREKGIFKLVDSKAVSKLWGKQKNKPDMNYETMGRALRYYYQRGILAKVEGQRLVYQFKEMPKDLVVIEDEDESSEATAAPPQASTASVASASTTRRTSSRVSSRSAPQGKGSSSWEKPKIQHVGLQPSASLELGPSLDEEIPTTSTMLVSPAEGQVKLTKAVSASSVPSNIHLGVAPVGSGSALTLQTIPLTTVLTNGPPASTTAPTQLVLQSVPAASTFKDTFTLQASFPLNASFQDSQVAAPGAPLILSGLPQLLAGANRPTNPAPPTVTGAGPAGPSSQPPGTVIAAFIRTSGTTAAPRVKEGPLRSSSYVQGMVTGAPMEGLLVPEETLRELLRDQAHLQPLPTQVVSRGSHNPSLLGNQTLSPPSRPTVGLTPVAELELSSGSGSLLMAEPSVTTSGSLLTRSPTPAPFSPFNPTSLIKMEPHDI
How it was run: as §1

ELK4 = molecular target: T3, ELK4 (Homo sapiens, UniProt P28324-2 1-405); conditions: protein: recombinant; tags: N-terminal GST; dsDNA, one strand shown
T3 sequence: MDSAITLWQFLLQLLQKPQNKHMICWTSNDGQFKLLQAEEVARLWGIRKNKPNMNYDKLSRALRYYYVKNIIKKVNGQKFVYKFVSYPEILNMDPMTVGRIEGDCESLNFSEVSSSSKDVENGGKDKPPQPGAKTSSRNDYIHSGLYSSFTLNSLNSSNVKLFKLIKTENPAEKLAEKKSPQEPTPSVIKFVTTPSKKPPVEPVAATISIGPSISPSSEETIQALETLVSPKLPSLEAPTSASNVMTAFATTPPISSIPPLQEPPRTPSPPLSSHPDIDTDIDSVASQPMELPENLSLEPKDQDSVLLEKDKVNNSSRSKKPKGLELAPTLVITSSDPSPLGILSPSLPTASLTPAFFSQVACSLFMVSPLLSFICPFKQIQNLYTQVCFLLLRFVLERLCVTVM
How it was run: as §1

ETV2 = molecular target: T4, ETV2 (Homo sapiens, UniProt O00321 1-342); conditions: protein: recombinant; tags: N-terminal GST; dsDNA, one strand shown
T4 sequence: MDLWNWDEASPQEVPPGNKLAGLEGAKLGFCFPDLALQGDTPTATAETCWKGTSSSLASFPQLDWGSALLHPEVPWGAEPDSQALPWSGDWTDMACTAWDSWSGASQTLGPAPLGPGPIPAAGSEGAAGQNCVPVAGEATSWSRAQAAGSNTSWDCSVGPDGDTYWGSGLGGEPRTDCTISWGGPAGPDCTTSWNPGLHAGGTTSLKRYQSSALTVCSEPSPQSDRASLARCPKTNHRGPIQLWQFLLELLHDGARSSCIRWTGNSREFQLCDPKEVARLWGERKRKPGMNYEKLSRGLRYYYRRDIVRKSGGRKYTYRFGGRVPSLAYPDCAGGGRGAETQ
How it was run: as §1

ELF3 = molecular target: T5, ELF3 (Homo sapiens, UniProt P78545 1-371); conditions: protein: recombinant; tags: N-terminal GST; dsDNA, one strand shown
T5 sequence: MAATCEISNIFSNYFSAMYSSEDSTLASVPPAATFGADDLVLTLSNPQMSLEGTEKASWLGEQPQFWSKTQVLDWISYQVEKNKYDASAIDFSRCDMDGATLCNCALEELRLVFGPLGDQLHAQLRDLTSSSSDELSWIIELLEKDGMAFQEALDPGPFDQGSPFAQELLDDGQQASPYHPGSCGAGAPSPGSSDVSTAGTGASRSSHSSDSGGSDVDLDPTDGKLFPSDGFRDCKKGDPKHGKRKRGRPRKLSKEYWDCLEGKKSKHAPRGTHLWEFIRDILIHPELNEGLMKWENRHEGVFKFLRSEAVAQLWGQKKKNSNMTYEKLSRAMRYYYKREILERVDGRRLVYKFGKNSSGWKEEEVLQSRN
How it was run: as §1

CRX = CRX (Homo sapiens, UniProt O43186 1-299); conditions: protein: recombinant; tags: N-terminal GST; dsDNA, one strand shown
Sequence of CRX (O43186 whole entry): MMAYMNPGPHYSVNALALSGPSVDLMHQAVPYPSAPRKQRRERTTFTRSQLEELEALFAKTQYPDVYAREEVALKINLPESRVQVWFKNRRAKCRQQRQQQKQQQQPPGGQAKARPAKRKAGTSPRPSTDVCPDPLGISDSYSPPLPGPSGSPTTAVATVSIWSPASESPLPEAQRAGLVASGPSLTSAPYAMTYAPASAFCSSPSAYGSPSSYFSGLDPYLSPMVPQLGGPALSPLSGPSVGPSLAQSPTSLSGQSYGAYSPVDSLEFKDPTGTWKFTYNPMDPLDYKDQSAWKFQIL
How it was run: as §1

ETV1 = ETV1 (Homo sapiens, UniProt P50549 1-477); conditions: protein: recombinant; tags: N-terminal GST; dsDNA, one strand shown
Sequence of ETV1 (P50549 whole entry): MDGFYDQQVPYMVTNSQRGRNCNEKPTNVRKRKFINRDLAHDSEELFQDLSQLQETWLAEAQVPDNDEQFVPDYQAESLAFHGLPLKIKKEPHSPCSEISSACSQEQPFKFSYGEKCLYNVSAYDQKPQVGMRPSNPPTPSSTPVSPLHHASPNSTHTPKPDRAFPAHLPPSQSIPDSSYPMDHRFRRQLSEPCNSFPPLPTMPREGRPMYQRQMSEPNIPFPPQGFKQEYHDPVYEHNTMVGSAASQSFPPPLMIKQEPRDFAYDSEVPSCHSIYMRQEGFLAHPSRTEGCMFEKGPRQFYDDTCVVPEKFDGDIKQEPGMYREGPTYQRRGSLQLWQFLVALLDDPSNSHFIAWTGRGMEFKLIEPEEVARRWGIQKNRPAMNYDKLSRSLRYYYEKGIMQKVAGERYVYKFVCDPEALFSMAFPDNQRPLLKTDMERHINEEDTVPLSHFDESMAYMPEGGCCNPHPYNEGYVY
How it was run: as §1

ERF = molecular target: T6, ERF (Homo sapiens, UniProt P50548 1-548); conditions: protein: recombinant; tags: N-terminal GST; dsDNA, one strand shown
T6 sequence: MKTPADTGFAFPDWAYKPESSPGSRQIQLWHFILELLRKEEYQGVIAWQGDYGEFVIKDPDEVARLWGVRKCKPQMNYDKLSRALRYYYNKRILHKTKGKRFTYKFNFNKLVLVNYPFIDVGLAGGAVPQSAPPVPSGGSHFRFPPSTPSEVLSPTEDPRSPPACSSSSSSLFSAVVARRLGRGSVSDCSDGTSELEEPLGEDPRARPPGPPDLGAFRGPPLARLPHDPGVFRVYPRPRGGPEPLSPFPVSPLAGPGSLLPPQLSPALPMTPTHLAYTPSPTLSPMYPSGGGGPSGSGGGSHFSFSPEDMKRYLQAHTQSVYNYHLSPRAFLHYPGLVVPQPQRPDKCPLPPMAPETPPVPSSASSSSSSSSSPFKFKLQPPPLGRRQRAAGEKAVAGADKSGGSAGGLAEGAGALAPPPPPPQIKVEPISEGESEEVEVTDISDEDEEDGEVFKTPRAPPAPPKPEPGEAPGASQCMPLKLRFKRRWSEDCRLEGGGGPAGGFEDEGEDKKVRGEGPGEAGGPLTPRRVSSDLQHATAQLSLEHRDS
How it was run: as §1

ETV3L = molecular target: T7, ETV3L (Homo sapiens, UniProt Q6ZN32 1-361); conditions: protein: recombinant; tags: N-terminal GST; dsDNA, one strand shown
T7 sequence: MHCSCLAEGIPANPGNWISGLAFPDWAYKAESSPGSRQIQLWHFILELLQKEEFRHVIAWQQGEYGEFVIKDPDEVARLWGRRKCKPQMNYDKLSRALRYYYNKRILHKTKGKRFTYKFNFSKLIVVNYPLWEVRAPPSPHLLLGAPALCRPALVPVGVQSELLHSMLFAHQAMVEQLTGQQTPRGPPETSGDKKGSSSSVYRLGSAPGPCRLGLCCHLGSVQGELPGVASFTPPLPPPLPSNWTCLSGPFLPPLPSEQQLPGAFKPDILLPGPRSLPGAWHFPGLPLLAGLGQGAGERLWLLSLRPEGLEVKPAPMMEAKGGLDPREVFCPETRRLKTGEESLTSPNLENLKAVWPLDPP
How it was run: as §1

ETS2 = molecular target: T8, ETS2 (Homo sapiens, UniProt P15036 1-469); conditions: protein: recombinant; tags: N-terminal GST; dsDNA, one strand shown
T8 sequence: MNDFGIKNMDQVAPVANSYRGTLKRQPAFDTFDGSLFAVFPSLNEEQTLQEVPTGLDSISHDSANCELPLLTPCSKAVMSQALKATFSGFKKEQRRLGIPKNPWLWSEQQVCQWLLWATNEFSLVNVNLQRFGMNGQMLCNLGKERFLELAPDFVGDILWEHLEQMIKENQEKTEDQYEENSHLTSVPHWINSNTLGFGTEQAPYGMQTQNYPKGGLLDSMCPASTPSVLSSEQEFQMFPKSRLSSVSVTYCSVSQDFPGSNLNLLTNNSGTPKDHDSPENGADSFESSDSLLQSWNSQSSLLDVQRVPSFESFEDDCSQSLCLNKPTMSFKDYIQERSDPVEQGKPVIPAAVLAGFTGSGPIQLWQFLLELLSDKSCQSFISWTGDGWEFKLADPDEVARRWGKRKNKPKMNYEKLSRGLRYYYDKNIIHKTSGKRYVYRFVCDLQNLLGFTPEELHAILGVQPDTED
How it was run: as §1

SPDEF = molecular target: T9, SPDEF (Homo sapiens, UniProt O95238 1-335); conditions: protein: recombinant; tags: N-terminal GST; dsDNA, one strand shown
T9 sequence: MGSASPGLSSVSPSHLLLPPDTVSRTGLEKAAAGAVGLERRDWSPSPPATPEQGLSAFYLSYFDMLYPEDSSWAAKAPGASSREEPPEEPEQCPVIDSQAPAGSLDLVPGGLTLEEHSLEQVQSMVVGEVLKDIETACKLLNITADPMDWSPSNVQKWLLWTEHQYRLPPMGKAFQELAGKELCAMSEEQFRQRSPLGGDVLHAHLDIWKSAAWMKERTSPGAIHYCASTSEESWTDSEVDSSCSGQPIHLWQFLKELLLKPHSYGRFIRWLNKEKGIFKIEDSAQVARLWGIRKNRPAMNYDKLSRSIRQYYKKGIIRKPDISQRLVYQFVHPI
How it was run: as §1

ETV7 = molecular target: T10, ETV7 (Homo sapiens, UniProt Q9Y603 1-341); conditions: protein: recombinant; tags: N-terminal GST; dsDNA, one strand shown
T10 sequence: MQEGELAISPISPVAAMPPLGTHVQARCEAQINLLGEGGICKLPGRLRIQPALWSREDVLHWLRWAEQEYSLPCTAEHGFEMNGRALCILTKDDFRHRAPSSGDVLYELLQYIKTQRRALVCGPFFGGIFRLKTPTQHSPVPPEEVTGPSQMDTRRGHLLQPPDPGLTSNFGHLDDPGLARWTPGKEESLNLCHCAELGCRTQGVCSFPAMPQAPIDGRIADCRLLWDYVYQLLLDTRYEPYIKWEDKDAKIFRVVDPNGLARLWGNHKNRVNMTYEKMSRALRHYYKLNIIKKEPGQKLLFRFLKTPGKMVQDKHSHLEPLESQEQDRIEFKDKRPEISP
How it was run: as §1

ELF5 = molecular target: T11, ELF5 (Homo sapiens, UniProt Q9UKW6-2 1-255); conditions: protein: recombinant; tags: N-terminal GST; dsDNA, one strand shown
T11 sequence: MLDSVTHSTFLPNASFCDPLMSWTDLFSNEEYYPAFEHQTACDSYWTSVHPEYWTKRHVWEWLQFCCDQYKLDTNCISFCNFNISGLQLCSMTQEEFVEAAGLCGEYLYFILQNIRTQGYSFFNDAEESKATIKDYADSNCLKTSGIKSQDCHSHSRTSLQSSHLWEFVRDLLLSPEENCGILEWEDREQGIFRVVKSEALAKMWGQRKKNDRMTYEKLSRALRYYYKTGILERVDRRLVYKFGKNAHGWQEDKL
How it was run: as §1

ETV3 = molecular target: T12, ETV3 (Homo sapiens, UniProt P41162-2 1-143); conditions: protein: recombinant; tags: N-terminal GST; dsDNA, one strand shown
T12 sequence: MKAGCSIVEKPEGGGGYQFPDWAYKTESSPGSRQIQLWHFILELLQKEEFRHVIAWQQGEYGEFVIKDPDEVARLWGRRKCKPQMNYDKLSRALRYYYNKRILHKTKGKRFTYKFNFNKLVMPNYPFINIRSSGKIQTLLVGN
How it was run: as §1

ETV6 = ETV6 (Homo sapiens, UniProt P41212 1-452); conditions: protein: recombinant; tags: N-terminal GST; dsDNA, one strand shown
Sequence of ETV6 (P41212 whole entry): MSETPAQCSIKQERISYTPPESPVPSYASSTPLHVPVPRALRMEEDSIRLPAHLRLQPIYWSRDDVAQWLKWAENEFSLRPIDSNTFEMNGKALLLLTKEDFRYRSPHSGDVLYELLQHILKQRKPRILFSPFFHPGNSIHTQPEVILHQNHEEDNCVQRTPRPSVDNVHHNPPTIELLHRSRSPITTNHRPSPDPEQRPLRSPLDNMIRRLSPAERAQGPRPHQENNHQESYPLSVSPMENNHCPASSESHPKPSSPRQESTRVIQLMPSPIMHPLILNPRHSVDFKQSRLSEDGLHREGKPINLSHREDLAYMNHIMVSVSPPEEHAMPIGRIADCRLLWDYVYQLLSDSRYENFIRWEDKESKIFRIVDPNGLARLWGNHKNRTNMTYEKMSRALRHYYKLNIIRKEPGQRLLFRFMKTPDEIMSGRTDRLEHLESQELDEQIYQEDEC
How it was run: as §1

TCCGGT
binding signal (FEV): 6.6 fold enrichment (6-mer frequency, TF over GST control)
binding signal (ETV5): 3.98 fold enrichment (6-mer frequency, TF over GST control)
binding signal (HSF1): 1.09 fold enrichment (6-mer frequency, TF over GST control)
binding signal (SPIC): 3.59 fold enrichment (6-mer frequency, TF over GST control)
binding signal (ELF4): 3.32 fold enrichment (6-mer frequency, TF over GST control)
binding signal (ELK4): 3.14 fold enrichment (6-mer frequency, TF over GST control)
binding signal (ETV2): 3.65 fold enrichment (6-mer frequency, TF over GST control)
binding signal (ELF3): 3.41 fold enrichment (6-mer frequency, TF over GST control)
binding signal (CRX): 1.04 fold enrichment (6-mer frequency, TF over GST control)
binding signal (ETV1): 3.87 fold enrichment (6-mer frequency, TF over GST control)
binding signal (ERF): 3.43 fold enrichment (6-mer frequency, TF over GST control)
binding signal (ETV3L): 3.57 fold enrichment (6-mer frequency, TF over GST control)
binding signal (ETS2): 3.76 fold enrichment (6-mer frequency, TF over GST control)
binding signal (SPDEF): 5.35 fold enrichment (6-mer frequency, TF over GST control)
binding signal (ETV7): 3.35 fold enrichment (6-mer frequency, TF over GST control)
binding signal (ELF5): 4.56 fold enrichment (6-mer frequency, TF over GST control)
binding signal (ETV3): 4.02 fold enrichment (6-mer frequency, TF over GST control)
binding signal (ETV6): 4.04 fold enrichment (6-mer frequency, TF over GST control)
